Reference: PubChem BioAssay (EPA / NIEHS)
The source made the active and inactive calls. Rule for the calls: active = hit-call score of the fitted dose curve at least 0.9, where 1 is the maximum; inactive = score below 0.9.

Each molecule was assayed on JUN Transcription Factor, JUN (gene 3725) (assay: LTEA_HepaRG_JUN: Life Technologies and Expression Analysis (LTEA) Assay for JUN Transcription Factor using HepaRG (AID 2283513)). Settings: mRNA level, 48 h; actives raise or lower the signal.
How it was run: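 Gene-expression endpoint: JUN mRNA (qRT-PCR, normalized to three reference genes) in HepaRG cultures treated 48 h with chemicals, duplicate wells, 100 uM maximum with half-log dilutions; bidirectional fitting relative to 0.5% DMSO.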

Row | SMILES | outcome | AC50
1 | COc1cc(Cl)c(OC)cc1Cl | inactive | –
2 | N#CN=C1SCCN1Cc1ccc(Cl)nc1 | inactive | –
3 | COc1ccc(-c2ccccc2)cc1NNC(=O)OC(C)C | inactive | –
4 | C=CCOC(=O)C(C)(C)OC(=O)c1cc(-n2c(=O)cc(C(F)(F)F)n(C)c2=O)ccc1Cl | inactive | –
5 | COCc1cnc(C2=NC(C)(C(C)C)C(=O)N2)c(C(=O)O)c1 (configuration not stated) | inactive | –
6 | CCOc1nc(C(Cl)(Cl)Cl)ns1 | – | 1.89 µM (active)
7 | Cc1nc(N(C)C)nc(OC(=O)N(C)C)c1C | inactive | –
8 | O=C(O)c1c(Cl)ccc2cc(Cl)cnc12 | inactive | –
9 | COC(=O)NC(=S)Nc1ccccc1NC(=S)NC(=O)OC | inactive | –
10 | CCC(C)n1c(=O)[nH]c(C)c(Br)c1=O (configuration not stated) | inactive | –
11 | COP(=S)(OC)SCn1nnc2ccccc2c1=O | inactive | –
12 | CCCCC(O)(Cn1cncn1)c1ccc(Cl)cc1Cl (configuration not stated) | inactive | –
13 | Cc1cc(C)nc(Nc2ccccc2)n1 | inactive | –
14 | CCSC(=O)N1CCCCCC1 | inactive | –
15 | O=P(O)(O)CCCl | inactive | –
16 | CC(C)Oc1cccc(NC(=O)c2ccccc2C(F)(F)F)c1 | inactive | –
17 | CC(C)(C)C(=O)C(Oc1ccc(Cl)cc1)n1cncn1 (configuration not stated) | inactive | –
18 | Nc1cnn(-c2ccccc2)c(=O)c1Cl | inactive | –

Row | SMILES | outcome | AC50
19 | CCN(CC)c1nc(C)cc(OP(=S)(OC)OC)n1 | inactive | –
20 | CCCN(CC)CC1COC2(CCC(C(C)(C)C)CC2)O1 (configuration not stated) | inactive | –
21 | Nc1c(Cl)c(Cl)nc(C(=O)O)c1Cl | inactive | –
22 | CC(C)C1(C)N=C(c2ncccc2C(=O)O)NC1=O (configuration not stated) | inactive | –
23 | COC(=O)N(C(=O)N1CO[C@@]2(C(=O)OC)Cc3cc(Cl)ccc3C2=N1)c1ccc(OC(F)(F)F)cc1 | inactive | –
24 | CC(C)NC(=O)N1CC(=O)N(c2cc(Cl)cc(Cl)c2)C1=O | inactive | –
25 | CCOP(=S)(OCC)Oc1nc(Cl)n(C(C)C)n1 | inactive | –
26 | CCCC(=NOCC)C1=C(O)CC(CC(C)SCC)CC1=O (configuration not stated) | inactive | –
27 | COCC(=O)N(c1c(C)cccc1C)C(C)C(=O)OC (configuration not stated) | inactive | –
28 | COP(=O)(OC)O/C(C)=C/C(=O)N(C)C | inactive | –
29 | CC1(C)C(C(=O)OC(C#N)c2cccc(Oc3ccccc3)c2)C1(C)C (configuration not stated) | inactive | –
30 | CS(=O)(=O)c1ccc(C(=O)C2C(=O)CCCC2=O)c([N+](=O)[O-])c1 | inactive | –
31 | CCCCC(C#N)(Cn1cncn1)c1ccc(Cl)cc1 (configuration not stated) | inactive | –
32 | CN=C=S | inactive | –
33 | Clc1cccc(C(Cl)(Cl)Cl)n1 | inactive | –
34 | CCNP(=S)(OC)O/C(C)=C/C(=O)OC(C)C (configuration not stated) | inactive | –
35 | Cc1cnc(C2=NC(C)(C(C)C)C(=O)N2)c(C(=O)O)c1 (configuration not stated) | inactive | –
36 | COc1cc(OC)nc(NC(=O)NS(=O)(=O)c2ncccc2OCC(F)(F)F)n1 | inactive | –

Each molecule was assayed on Lipase C (LIPC), LIPC (gene 3990) (assay: LTEA_HepaRG_LIPC: Life Technologies and Expression Analysis (LTEA) Assay for Lipase C (LIPC) using HepaRG (AID 2283514)). Settings: mRNA level, 48 h; actives raise or lower the signal.
How it was run: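 In this multiplexed gene-expression screen, human HepaRG cultures received test chemicals for 48 h across eight concentrations with 100 uM highest, in duplicate. Values reflect LIPC mRNA induction or suppression versus DMSO vehicle, from normalized qRT-PCR.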

Row | SMILES | outcome | AC50
37 | COc1cc(Cl)c(OC)cc1Cl | inactive | –
38 | N#CN=C1SCCN1Cc1ccc(Cl)nc1 | inactive | –
39 | COc1ccc(-c2ccccc2)cc1NNC(=O)OC(C)C | inactive | –
40 | C=CCOC(=O)C(C)(C)OC(=O)c1cc(-n2c(=O)cc(C(F)(F)F)n(C)c2=O)ccc1Cl | inactive | –
41 | COCc1cnc(C2=NC(C)(C(C)C)C(=O)N2)c(C(=O)O)c1 (configuration not stated) | inactive | –
42 | CCOc1nc(C(Cl)(Cl)Cl)ns1 | – | 0.944 µM (active)
43 | Cc1nc(N(C)C)nc(OC(=O)N(C)C)c1C | inactive | –
44 | O=C(O)c1c(Cl)ccc2cc(Cl)cnc12 | inactive | –
45 | COC(=O)NC(=S)Nc1ccccc1NC(=S)NC(=O)OC | inactive | –
46 | CCC(C)n1c(=O)[nH]c(C)c(Br)c1=O (configuration not stated) | – | 23.3 µM (active)
47 | COP(=S)(OC)SCn1nnc2ccccc2c1=O | inactive | –
48 | CCCCC(O)(Cn1cncn1)c1ccc(Cl)cc1Cl (configuration not stated) | – | 75.2 µM (active)
49 | Cc1cc(C)nc(Nc2ccccc2)n1 | inactive | –
50 | CCSC(=O)N1CCCCCC1 | inactive | –
51 | O=P(O)(O)CCCl | inactive | –
52 | CC(C)Oc1cccc(NC(=O)c2ccccc2C(F)(F)F)c1 | inactive | –
53 | CC(C)(C)C(=O)C(Oc1ccc(Cl)cc1)n1cncn1 (configuration not stated) | inactive | –
54 | Nc1cnn(-c2ccccc2)c(=O)c1Cl | inactive | –

Row | SMILES | outcome | AC50
55 | CCN(CC)c1nc(C)cc(OP(=S)(OC)OC)n1 | inactive | –
56 | CCCN(CC)CC1COC2(CCC(C(C)(C)C)CC2)O1 (configuration not stated) | inactive | –
57 | Nc1c(Cl)c(Cl)nc(C(=O)O)c1Cl | inactive | –
58 | CC(C)C1(C)N=C(c2ncccc2C(=O)O)NC1=O (configuration not stated) | inactive | –
59 | COC(=O)N(C(=O)N1CO[C@@]2(C(=O)OC)Cc3cc(Cl)ccc3C2=N1)c1ccc(OC(F)(F)F)cc1 | – | 40 µM (active)
60 | CC(C)NC(=O)N1CC(=O)N(c2cc(Cl)cc(Cl)c2)C1=O | – | 10.2 µM (active)
61 | CCOP(=S)(OCC)Oc1nc(Cl)n(C(C)C)n1 | inactive | –
62 | CCCC(=NOCC)C1=C(O)CC(CC(C)SCC)CC1=O (configuration not stated) | inactive | –
63 | COCC(=O)N(c1c(C)cccc1C)C(C)C(=O)OC (configuration not stated) | inactive | –
64 | COP(=O)(OC)O/C(C)=C/C(=O)N(C)C | inactive | –
65 | CC1(C)C(C(=O)OC(C#N)c2cccc(Oc3ccccc3)c2)C1(C)C (configuration not stated) | inactive | –
66 | CS(=O)(=O)c1ccc(C(=O)C2C(=O)CCCC2=O)c([N+](=O)[O-])c1 | inactive | –
67 | CCCCC(C#N)(Cn1cncn1)c1ccc(Cl)cc1 (configuration not stated) | inactive | –
68 | CN=C=S | inactive | –
69 | Clc1cccc(C(Cl)(Cl)Cl)n1 | inactive | –
70 | CCNP(=S)(OC)O/C(C)=C/C(=O)OC(C)C (configuration not stated) | inactive | –
71 | Cc1cnc(C2=NC(C)(C(C)C)C(=O)N2)c(C(=O)O)c1 (configuration not stated) | inactive | –
72 | COc1cc(OC)nc(NC(=O)NS(=O)(=O)c2ncccc2OCC(F)(F)F)n1 | inactive | –
